# MITF primary: blocks human microphthalmia-associated transcription factor; O75030; AlphaScreen MITF homodimerization, bead proximity signal; inhibition, % at 2.6 µM; actives 0.91% (n = 650,000); AID 1259374; in the data active = inhibition above about 50%;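 also: 0% = vehicle wells with protein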
# FBW7 activator: activators of human E3 ligase FBW7; actives 0.13% (n = 650,000); normalized activity (activation), % at 26.1 µM; AID 1259310; AlphaScreen FBW7–phospho-cyclin E peptide binding, activator screen; in the data active = normalized activity above about 1.9%;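 also: purified mutant Fbw7 with reduced substrate affinity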
# Target sequence (Q969H0 whole entry, looked up): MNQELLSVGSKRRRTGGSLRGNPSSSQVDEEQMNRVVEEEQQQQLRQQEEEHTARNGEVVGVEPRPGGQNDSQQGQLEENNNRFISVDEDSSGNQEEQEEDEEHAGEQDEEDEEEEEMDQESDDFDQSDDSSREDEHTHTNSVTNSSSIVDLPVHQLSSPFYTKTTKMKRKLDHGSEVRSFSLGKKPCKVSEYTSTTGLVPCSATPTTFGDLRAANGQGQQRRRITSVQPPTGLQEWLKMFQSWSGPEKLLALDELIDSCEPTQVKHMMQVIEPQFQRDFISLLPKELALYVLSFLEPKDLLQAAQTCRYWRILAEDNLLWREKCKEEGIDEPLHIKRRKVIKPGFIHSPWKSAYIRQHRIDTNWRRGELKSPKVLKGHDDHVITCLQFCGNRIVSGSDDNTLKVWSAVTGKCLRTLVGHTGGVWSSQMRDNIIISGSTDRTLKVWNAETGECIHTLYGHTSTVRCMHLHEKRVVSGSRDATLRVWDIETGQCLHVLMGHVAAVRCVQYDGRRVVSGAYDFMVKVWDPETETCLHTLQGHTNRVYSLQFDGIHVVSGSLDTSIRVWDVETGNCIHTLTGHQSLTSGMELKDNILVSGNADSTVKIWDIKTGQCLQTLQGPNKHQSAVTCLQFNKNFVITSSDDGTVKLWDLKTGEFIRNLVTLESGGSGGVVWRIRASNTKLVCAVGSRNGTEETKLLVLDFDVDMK
# TEAD-YAP block: TEAD-YAP interaction inhibition; AID 1259422; inhibition, % at 9.12 µM; actives 1.4% (n = 640,000); HEK-TIYL cells, TEAD-Gal4/YAP UAS-luciferase luminescence; in the data active = inhibition above about 32%;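 also: 0% = median of test compound wells and 100% = reference inhibitor wells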
# GPR151 activ: human GPR151 activation | Q8TDV0 | PathHunter beta-arrestin GPR151 cells, luminescence | activation, % at 11.2 µM | actives 1% (n = 650,000); in the data active = activation above about 4.9%;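 also: 0% = median of compound wells and 100% = cells with positive control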
# Active calls of the source: *. The list is not random: actives were taken first. Their share in the collection is about 3.4%.
SMILES,MITF primary,FBW7 activator,TEAD-YAP block,GPR151 activ
COc1ccc(-c2nnc(SCC(=O)OCC(=O)Nc3ccccc3C#N)o2)cc1,-3.0,-0.1,67.2*,1.4
COc1cccc(OC)c1OCCNCC1CCCO1 (centres undefined),48.1,-0.2,-12.1,1.3
Clc1ccc(-c2c[n+]3c(n2-c2ccccc2)CCC3)cc1,2.2,-0.1,11.9,0.0
COc1ccc2cccc(NC(=O)Cn3c(=O)oc4ccccc43)c2n1,1.8,0.0,-10.7,0.0
CC(C)(C)c1ccc(/C=N/N=C(N)N)cc1,-2.1,-0.1,-13.7,0.2
C=CCn1c(=NC(=O)C2=COCCO2)sc2cc(F)ccc21,-2.0,1.9*,-15.2,-0.6
COc1ccc(Oc2nc3c(C)cccn3c(=O)c2/C=C(\C#N)C(=O)N2CCCCC2)cc1,5.9,-0.1,4.2,0.8
Fc1ccc(-c2cc3c(nn2)Nc2ccccc2N3)cc1,4.7,0.0,85.7*,-4.6
O=C(CCCl)Nc1nc2c(s1)CCc1ccccc1-2,11.5,0.5,34.6*,1.4
Nc1nc2ccccc2n1C(=O)c1ccc(Cl)cc1,0.6,-0.5,70.7*,-7.6
CCOC(=O)c1ccc(OCC2c3cc(OC)c(OC)cc3CCN2C(=O)c2ccc(OCC)c(OCC)c2)cc1 (centres undefined),-4.5,0.0,4.0,-0.1
O=C(CSc1ccc(-c2ccc(-n3ccnc3)cc2)nn1)N1CCc2ccccc21,-35.4,2.3*,-16.6,-1.1
Cc1nccn1S(=O)(=O)c1cc(Cl)ccc1Br,14.7,0.7,-5.7,0.9
COc1cc2cc(C#N)c(SCC(=O)N3CCN(c4ccccc4)CC3)nc2cc1OC,6.6,-0.1,15.3,1.0
CCN(CC)c1ccc2c(C)c(Cl)c(=O)oc2c1,-25.7,5.8*,-4.8,-0.7
COCCNc1ccc2ncc(-c3cccc(CO)c3)n2n1,-16.7,0.0,32.6*,0.2
CCOC(=O)C1=C(C)Nc2ncnn2C1c1ccccc1Cl (centres undefined),12.3,1.1,2.5,-1.1
COc1cccc(NS(=O)(=O)c2ccc(Oc3ccccc3OC)cc2)c1,-2.5,-0.4,5.8,-0.8
OCCCNc1ccc2ncc(-c3ccc(F)cc3)n2n1,1.7,-0.1,53.6*,-0.6
CC(CO)NC(=O)c1cc2ccccc2oc1=O (centres undefined),-6.2,-0.1,-11.2,0.2
CCOC(CCNC(=O)C1c2ccccc2C(=O)N(C)C1c1cccs1)OCC (centres undefined),8.4,0.0,-5.6,-0.1
O=C(CSc1nc2ccc([N+](=O)[O-])cc2[nH]1)Nc1ccc(F)cc1,14.1,0.1,7.5,1.0
CCN(CC)C(=O)C1CCCN(c2nc(Nc3ccc(NC(C)=O)cc3)c3ncn(C(C)C)c3n2)C1 (centres undefined),7.4,-0.1,45.9*,-0.5
COc1cccc(/C=N/Nc2cccc3cccnc23)c1,14.8,-0.3,44.0*,-4.1
CC(=O)Nc1ccc(Nc2nc(-c3ccccc3)nc3c2ncn3-c2ccsc2)cc1,-13.4,0.3,37.0*,0.3
SMILES,MITF primary,FBW7 activator,TEAD-YAP block,GPR151 activ
Cc1nc2c(cnn2-c2ccccc2)c2nnnn12,10.9,1.0,12.0,2.2
Cc1ccc(C(=O)/C=C/c2ccc(Br)cc2)o1,7.5,0.0,0.6,-0.2
c1csc(CNc2ncnc3c2nc2n3CCCCC2)c1,-5.8,-0.4,-19.1,-0.1
O=C(CCl)NC(C1CCCCC1=O)C(Cl)(Cl)Cl (centres undefined),-17.3,0.2,41.7*,-0.2
COc1ccc(/C=C2\Oc3cc(OC(=O)c4cccnc4)ccc3C2=O)cc1,21.3,0.0,41.1*,-0.3
COC(=O)C1=CN(Cc2ccc(OC)cc2)C=C(C(=O)OC)C1c1cccc(Br)c1,-9.7,0.2,-11.3,2.1
COc1cccc(C(=O)Nn2c(-c3ccc(Br)cc3)nc3ccccc3c2=O)c1,8.3,-0.2,2.9,-0.4
Cc1ccn2c(C(=O)N3CCC4(CC3)OCCO4)c(C)nc2c1,1.1,0.0,10.6,-1.0
O=C(N/N=C/c1c(O)ccc2ccccc12)c1[nH]ncc1Br,25.6,-0.5,42.1*,-0.3
CCCCCCC1(O)C(C)C(c2ccc(N(C)C)cc2)NC(c2ccc(N(C)C)cc2)C1C (centres undefined),60.7*,-0.5,-10.9,-0.4
CCN(CC)S(=O)(=O)c1cc(C(=O)Nc2ccc(Br)cc2)ccc1F,-2.6,-0.1,8.0,0.7
COc1ccc(S(=O)(=O)NCC2CCCN(Cc3ccncc3)C2)cc1 (centres undefined),-3.8,-0.3,6.1,0.9
COc1cccc2sc(N(C)c3ccccc3)nc12,-4.0,-0.1,46.8*,-2.1
COC(=O)CCC(=O)NC(=S)Nc1sc(C)c(C)c1C(N)=O,-10.1,0.0,51.7*,2.0
CC(C)S(=O)(=O)C1=NSC2=NC(=O)/C(=C\c3ccc([N+](=O)[O-])o3)C(=N)N21,53.2*,-0.4,5.0,-2.2
c1ccc(-c2nc(NCc3ccco3)cc(-c3cccnc3)n2)nc1,-16.5,-0.1,11.1,1.1
O=C(Nc1ccc2[nH]ncc2c1)[C@@H]1C[C@@H](O)CN1C(=O)Nc1ccccc1,1.4,0.0,-2.0,1.6
CN(C)S(=O)(=O)c1ccc(NC(=O)COc2ccc(C(=O)c3ccccc3)cc2)cc1,0.8,-0.3,-4.1,-0.9
CCCNc1ccnc2c(-c3ccsc3)cnn12,16.6,0.2,54.3*,-1.1
c1ccc(OCCNc2nc(Nc3ccncn3)nc3nc[nH]c23)cc1,-0.1,32.8*,11.8,0.4
Cc1cc(O)ccc1C1CCCCC1,-0.7,0.1,7.8,0.3
Cc1sc2ncnc(Nc3ccc(Cl)cc3)c2c1C,-3.4,0.1,-1.4,1.3
COc1cccc2c1N[C@@H](c1ccc(C(=O)O)cc1)[C@H]1CC=C[C@@H]21,63.3*,-0.8,-3.8,-0.3
COc1cccc(C2C(C#N)=C(N)Oc3cc4ccccc4cc32)c1 (centres undefined),11.1,-0.1,42.5*,1.4
CCOC(=O)c1cnc2c(OC)cccc2c1NCCCN(CC)CC,-5.8,-0.1,82.8*,-1.3
SMILES,MITF primary,FBW7 activator,TEAD-YAP block,GPR151 activ
C/C(CC(=O)Nc1ccc(F)cc1F)=N\NC(=O)c1ccc(O)cc1,16.2,2.1*,-16.8,-1.1
CCS(=O)(=O)Nc1cc([N+](=O)[O-])ccc1OC,-6.0,0.0,7.0,0.3
Cc1noc(C)c1-c1nc(Nc2ccc(N3CCOCC3)cc2)c2ncn(Cc3ccc(C(F)(F)F)cc3)c2n1,9.2,0.7,32.4*,-1.0
COCCNCCCCOc1ccc(C)cc1[N+](=O)[O-],17.1,-0.1,-3.3,-1.4
Cc1ccc2ccc(C(Nc3ccccn3)c3ccc(N(C)C)cc3)c(O)c2n1 (centres undefined),13.6,-0.1,6.0,-0.3
CCOc1ccc(C(=O)NC(=S)Nc2ccccc2C(=O)OC)cc1[N+](=O)[O-],-6.2,-0.1,0.5,2.1
Cc1cc(F)ccc1S(=O)(=O)NCC(c1ccsc1)N1CCOCC1 (centres undefined),8.6,0.4,10.7,-1.5
Nc1nc2c(nc(N3CCOCC3)n2C2OC(CO)C(O)C2O)c(=O)[nH]1 (centres undefined),10.2,2.3*,3.7,-0.5
O=C1CCCN1C(=O)CSc1nnc(-c2ccc3c(c2)OCO3)o1,-2.5,0.1,2.2,-0.9
Nc1c(N2CCCC2)cc(O)c2c1C(=O)c1ccccc1C2=O,77.2*,-0.4,-54.7,-1.6
Cc1nc(NCC(C)(C)CN(C)C)c2nnn(Cc3ccccc3F)c2n1,-7.2,-0.3,-4.1,0.1
CCN(CC(=O)O)S(=O)(=O)c1cc(Cl)ccc1Cl,13.5,-0.2,1.6,0.2
Cc1ccccc1OCC(=O)Nc1ncc(Cc2ccc(F)cc2)s1,-5.9,0.0,51.1*,-0.9
O=C1NN(C(=O)Nc2ccccc2)C2Cc3ccccc3C12 (centres undefined),6.9,0.0,-11.1,2.2
